A selection: hits, their analogues and other compounds. The true share with any hit is near 22%.
CYP2C19 activ – increases human CYP2C19 enzyme activity. 96,000 tested, under 10 active. recombinant CYP2C19, luciferin-H EGE luminescence; active compounds read high; 0 = fully inhibited enzyme, 1 = untreated enzyme. P33261. activation factor at 5 µM;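 active = activation factor of at least 2 at 5 µM in the primary screen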;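 also: 0 = wells with 2.5 mM tranylcypromine and 1 = vehicle-only wells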
Target sequence (P33261 whole entry, looked up): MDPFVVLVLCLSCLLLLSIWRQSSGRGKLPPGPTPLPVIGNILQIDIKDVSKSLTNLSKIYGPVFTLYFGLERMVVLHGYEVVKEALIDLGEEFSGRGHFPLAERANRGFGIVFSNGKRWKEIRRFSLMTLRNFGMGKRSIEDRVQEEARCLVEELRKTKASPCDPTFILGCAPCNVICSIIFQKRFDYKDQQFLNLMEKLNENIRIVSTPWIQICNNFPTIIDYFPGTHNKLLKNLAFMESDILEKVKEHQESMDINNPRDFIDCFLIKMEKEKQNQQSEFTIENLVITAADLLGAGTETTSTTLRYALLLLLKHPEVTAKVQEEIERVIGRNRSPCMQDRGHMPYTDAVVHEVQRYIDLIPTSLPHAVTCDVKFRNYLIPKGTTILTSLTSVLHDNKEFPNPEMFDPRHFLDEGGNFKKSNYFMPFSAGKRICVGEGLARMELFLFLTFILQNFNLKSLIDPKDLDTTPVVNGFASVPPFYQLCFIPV
CYP2C9 act – increases human cytochrome P450 2C9 activity; recombinant CYP2C9, luciferin-H conversion, luminescence; active compounds read high; factor 1 = untreated enzyme, 0 = blocked; activation factor at 5 µM; hit rate 1.4% among 96,000; AID 1024;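 active = activation factor of 2 or more for CYP2C9 at a 5 µM dose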;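 also: 0 = sulfaphenazole-blocked wells and 1 = vehicle-only wells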
CYP2C19 inh – human CYP2C19 inhibition; P33261; CYP2C19 Supersomes, luciferin-H EGE luminescence, 30 min; inhibition, % at 5 µM; hit rate 21% among 96,000;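 active = CYP2C19 inhibition above a set limit at 5 µM in the primary screen, cut at about 50% in these data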;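 also: plate controls were negative control wells for no effect and 2.5 mM tranylcypromine positive control for full effect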
F-actin modifier – modifiers of cytoskeleton assembly; HUVEC TNFa F-actin phalloidin imaging, high content; inhibition, % at 2 µM; hit rate 0.18% among 91,000; AID 836;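 active = inhibition above the batch mean plus 3 SD and confirmed as a hit by visual image inspection, cut at about 30% in these data, passing the limit was not always enough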
E-sel TNF inh – TNF alpha driven E-selectin expression inhibition | AID 1246 | inhibition, % at 2 µM | hit rate 0.71% among 120,000 | HUVEC TNFa-induced E-selectin immunofluorescence, high content;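 active = inhibition above the batch mean plus 3 SD, and confirmed as a hit on visual image review, cut at about 43% in these data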;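 also: 0% = TNF-stimulated DMSO wells and 100% = unstimulated control wells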
CYP2C9 inhib – inhibitors of human CYP2C9 | P11712 | CYP2C9 Supersomes, luciferin-H conversion, luminescence | inhibition, % at 5 µM | hit rate 20% among 96,000 | AID 777;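 active = blocking of liver enzyme CYP2C9 beyond about 50% at 5 µM, limit read from the data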
Active calls of the source: *; nt = not tested or not shown.

SMILES	CYP2C19 activ	CYP2C9 act	CYP2C19 inh	F-actin modifier	E-sel TNF inh	CYP2C9 inhib
COC(=O)c1ccc(CSc2nc(-c3ccco3)cc(C(F)(F)F)n2)o1	0.7	0.3	34.2	-3.9	3.9	74.8*
Cc1cc(C(=O)N2CCN(Cc3ccc4c(c3)OCO4)CC2)on1	nt	nt	nt	nt	-14.8	nt
CC(C)C(NC(=O)COc1ccccc1)C(=O)O (stereo not drawn)	1.1	1.1	-6.7	-9.3	21.2	-13.2
COc1ccc2[nH]c3c(N4CCC(O)(c5cccc(C(F)(F)F)c5)CC4)ncnc3c2c1	0.6	0.3	40.3	-3.7	-7.6	67.3*
Cc1ccc(C2=NN=C(NC(=O)CSc3nnc4c5ccccc5n(C)c4n3)SC2)cc1	nt	nt	nt	nt	-11.5	nt
O=C(COc1ccc([N+](=O)[O-])cc1)Nn1cnnc1	nt	nt	nt	nt	-41.0	nt
Cn1c(CS(=O)Cc2c(Cl)cccc2Cl)nnc1SCc1ccc(Cl)cc1 (stereo not drawn)	0.8	0.8	19.3	-17.1	23.8	19.0
CC1(C)C(=O)Nc2ccccc2N1C(=O)COC(=O)C1CCCCC1	0.4	0.4	61.9*	-5.1	11.7	61.2*
COc1ccccc1NC(=O)NCc1ccco1	nt	nt	nt	nt	-7.8	nt
CC(C)OCCCNC(=O)NC12CC3CC(CC(C3)C1)C2	0.4	0.9	57.0*	17.0	nt	6.8
COC(=O)C1C(c2ccccc2)C(C(=O)O)C1c1ccccc1 (stereo not drawn)	nt	nt	nt	nt	5.3	nt
CCCS(=O)(=O)N1CCN=C1SCc1ccc(C)cc1	nt	nt	nt	nt	8.1	nt
Cc1nn(-c2ccccc2)c(OC(=O)c2cccs2)c1S(=O)(=O)c1ccccc1	0.4	0.2	61.5*	10.7	2.8	79.9*
Cc1ccc(/C=C/C(=O)OCC(=O)N2CC(=O)Nc3ccccc32)o1	nt	nt	nt	nt	-10.9	nt
CCOC(=O)c1sc(N)nc1C(C)C	0.5	0.7	51.8*	-2.1	-21.1	30.4
COc1ccc(CCCc2nnc(SCC(=O)Nc3cccc(C)c3)o2)cc1	0.5	0.4	53.5*	nt	6.9	63.8*
Cc1nc(SCC(=O)NCc2ccccc2)c2oc3ccccc3c2n1	0.7	0.2	30.4	-7.5	4.7	78.8*
O=C(OCc1nnc(-c2ccccc2)o1)c1ccc(Cl)cc1	nt	nt	nt	nt	-30.0	nt
COC(=O)CSc1nc2sc(C)c(C)c2c(=O)n1C	0.8	0.7	22.1	33.5	nt	35.0
COC(=O)Cc1cc(=O)n2[nH]c(C)c(-c3ccccc3)c2n1	0.9	0.7	10.9	17.8	-61.0	26.3
CCS(=O)(=O)c1ccc2oc(SCC(=O)NC3CCCC(C)C3C)nc2c1 (stereo not drawn)	0.5	0.5	52.0*	1.9	-0.2	46.3
CCCOc1ccc(C(C)=O)cc1CSCCC#N	nt	nt	nt	-1.4	-24.6	nt
O=S(=O)(NCCn1ccc2ccccc21)c1ccccc1	0	0.3	99.7*	-4.1	5.4	70.4*
CCOC(=O)c1sc(SC)nc1N	nt	nt	nt	nt	-22.9	nt
O=C(Nc1cccc(C(F)(F)F)c1)c1cc(-c2ccc(F)cc2)on1	1.2	3.5*	-17.8	nt	24.2	-250.1
SMILES	CYP2C19 activ	CYP2C9 act	CYP2C19 inh	F-actin modifier	E-sel TNF inh	CYP2C9 inhib
CC(C)CSc1ncnc2c1oc1nc3c(cc12)COC(C)(C)C3	0.8	0.3	21.2	13.5	-20.0	72.4*
CC1Cc2ccccc2N1C(=O)CN1C(=O)NC(C)(c2ccc3c(c2)OCCO3)C1=O (stereo not drawn)	0.6	1.1	39.8	-8.5	nt	-13.4
Cn1cc(C(=O)NC2CCCCCCC2)c(=O)c2cc(S(=O)(=O)N3CCCC3)ccc21	0.9	0.2	5.5	nt	-28.9	84.2*
O=C(c1ccco1)N1CCN(c2cc(C(F)(F)F)nc3ncnn23)CC1	1	1.1	-3.2	-21.9	16.6	-5.2
Cc1cc(C)n2nc(SCc3nnc(SCc4ccccc4)s3)nc2n1	0.5	0.7	49.2	9.9	-26.1	32.8
O=C(CNCCc1ccc(Cl)cc1Cl)NCc1ccco1	nt	nt	nt	nt	-21.5	nt
CCOCCCNCc1ccc(OC)cc1	0.8	1	24.8	-4.8	9.5	-3.9
CCOc1ccccc1-n1c(SCC(N)=O)nc2ccccc2c1=O	0.4	0.6	59.3*	-16.1	15.0	42.6
O=C(Nc1cc(N2CCCCC2)ncn1)c1ccccc1	nt	nt	nt	nt	-1.7	nt
CCOC(=O)c1ccc(NC(=O)CSc2nnnn2CCCO)cc1	0.4	0.6	57.6*	9.2	8.2	43.7
COC(=O)N1[C@H](C)C=C[C@]1(Cc1ccccc1)C(=O)O	nt	nt	nt	nt	96.2*	nt
Cc1ccc(C(=O)Nc2ccon2)cc1S(=O)(=O)N1CCOCC1	1.1	1	-6.6	27.4	12.4	2.4
CC(=O)N1CCN(CCN=CC2=C(O)CC(c3ccco3)CC2=O)CC1 (stereo not drawn)	1.2	0.9	-15.9	nt	-13.2	5.9
O=C(N/N=C/C=C/c1ccccc1)C1CC1c1ccccc1 (stereo not drawn)	nt	nt	nt	12.7	-6.7	nt
COc1cc(C)c(S(=O)(=O)NCc2cccs2)cc1C	0	0.3	98.6*	0.3	17.4	66.3*
CCCn1c(=O)c(C(=O)Nc2ccccc2C(=O)OC)c(O)c2ccccc21	1	0.7	3.9	nt	-5.1	31.7
O=S(=O)(Nc1nc2ccccc2[nH]1)c1ccc2ccccc2c1	0.3	0.6	74.4*	-4.4	13.3	44.0
Cc1ccc(C(=O)NCc2n[nH]c(=S)n2-c2ccccc2)cc1[N+](=O)[O-]	nt	nt	nt	nt	10.1	nt
O=C(Oc1ccc(OC(=O)c2ccco2)c(S(=O)(=O)c2ccc(Br)cc2)c1)c1ccco1	0.4	0.3	63.5*	24.9	2.0	71.6*
C=C1C(=O)[C@@]23[C@H](O)C[C@@H]4C(C)(C)CC[C@H](O)[C@]4(C)[C@@H]2C[C@H](O)[C@@H]1[C@H]3O	nt	nt	nt	nt	4.2	nt
C(=N\n1cnnc1)/c1ccc(-c2ccccc2)cc1	0	0	98.9*	nt	3.8	98.4*
CCN1C(=O)c2ccccc2S(=O)(=O)c2ccc(C(=O)NCc3cccnc3)cc21	0.4	0	58.5*	3.3	nt	97.8*

Bioassay records deposited in PubChem by several laboratories.
